The target of assay [1] is T1, Ephrin type-B receptor 2 (Homo sapiens) (UniProt P29323).
T1 sequence (whole entry): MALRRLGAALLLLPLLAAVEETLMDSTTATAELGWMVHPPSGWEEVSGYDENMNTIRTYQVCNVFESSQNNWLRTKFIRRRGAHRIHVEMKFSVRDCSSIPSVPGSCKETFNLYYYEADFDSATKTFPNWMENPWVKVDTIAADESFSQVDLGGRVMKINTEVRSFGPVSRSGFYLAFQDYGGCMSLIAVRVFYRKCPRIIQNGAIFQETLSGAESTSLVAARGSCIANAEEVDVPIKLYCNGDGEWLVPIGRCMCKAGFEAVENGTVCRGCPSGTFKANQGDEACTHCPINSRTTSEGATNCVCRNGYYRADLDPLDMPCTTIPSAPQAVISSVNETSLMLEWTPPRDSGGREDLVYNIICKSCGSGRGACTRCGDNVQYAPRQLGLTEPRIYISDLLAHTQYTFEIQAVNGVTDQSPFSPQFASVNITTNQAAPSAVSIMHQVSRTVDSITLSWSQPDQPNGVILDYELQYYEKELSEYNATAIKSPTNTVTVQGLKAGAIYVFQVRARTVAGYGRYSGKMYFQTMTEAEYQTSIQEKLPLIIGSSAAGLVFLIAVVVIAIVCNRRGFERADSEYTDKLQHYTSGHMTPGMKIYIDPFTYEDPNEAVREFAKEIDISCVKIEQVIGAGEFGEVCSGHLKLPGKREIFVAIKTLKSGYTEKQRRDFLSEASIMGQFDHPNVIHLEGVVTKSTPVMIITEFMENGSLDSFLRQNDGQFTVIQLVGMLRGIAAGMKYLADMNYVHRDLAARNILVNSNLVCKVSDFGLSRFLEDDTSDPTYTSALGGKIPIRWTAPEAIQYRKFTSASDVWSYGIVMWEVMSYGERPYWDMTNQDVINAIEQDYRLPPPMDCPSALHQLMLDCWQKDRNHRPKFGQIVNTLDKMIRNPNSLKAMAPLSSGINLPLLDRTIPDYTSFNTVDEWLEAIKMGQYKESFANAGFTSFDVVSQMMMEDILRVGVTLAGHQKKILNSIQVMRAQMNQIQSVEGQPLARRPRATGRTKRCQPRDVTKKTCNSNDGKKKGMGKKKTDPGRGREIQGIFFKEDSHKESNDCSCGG
Conditions: at 1 µM.

Assay [2] deals with T2, Ephrin type-B receptor 3 (Homo sapiens) (UniProt P54753).
T2 sequence (whole entry): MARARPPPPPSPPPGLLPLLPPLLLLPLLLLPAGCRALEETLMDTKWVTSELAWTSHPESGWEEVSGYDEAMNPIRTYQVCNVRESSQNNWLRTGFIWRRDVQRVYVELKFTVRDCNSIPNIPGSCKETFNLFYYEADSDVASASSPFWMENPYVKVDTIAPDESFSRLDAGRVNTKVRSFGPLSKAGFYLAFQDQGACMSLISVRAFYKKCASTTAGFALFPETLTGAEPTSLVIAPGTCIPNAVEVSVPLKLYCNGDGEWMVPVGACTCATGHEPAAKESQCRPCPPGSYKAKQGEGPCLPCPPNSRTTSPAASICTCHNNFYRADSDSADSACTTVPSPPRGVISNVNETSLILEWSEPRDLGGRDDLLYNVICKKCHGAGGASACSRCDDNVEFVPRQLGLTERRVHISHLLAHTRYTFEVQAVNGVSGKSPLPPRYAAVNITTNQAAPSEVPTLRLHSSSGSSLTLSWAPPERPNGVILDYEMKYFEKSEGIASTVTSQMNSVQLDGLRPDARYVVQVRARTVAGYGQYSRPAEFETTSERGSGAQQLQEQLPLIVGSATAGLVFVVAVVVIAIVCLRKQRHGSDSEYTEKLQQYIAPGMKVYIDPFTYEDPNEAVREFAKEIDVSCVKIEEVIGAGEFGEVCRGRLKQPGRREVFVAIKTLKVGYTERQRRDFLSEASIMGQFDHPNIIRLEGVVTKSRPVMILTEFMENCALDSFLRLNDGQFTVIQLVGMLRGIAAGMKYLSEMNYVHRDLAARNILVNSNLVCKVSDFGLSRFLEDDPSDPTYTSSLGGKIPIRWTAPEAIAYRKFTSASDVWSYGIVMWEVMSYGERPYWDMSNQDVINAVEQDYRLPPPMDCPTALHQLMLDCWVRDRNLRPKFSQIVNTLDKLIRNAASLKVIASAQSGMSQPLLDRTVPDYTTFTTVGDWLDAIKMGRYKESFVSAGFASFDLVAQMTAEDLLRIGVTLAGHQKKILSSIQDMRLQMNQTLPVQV
Conditions: at 0.1 µM.

The target in assay [3] is T2, Ephrin type-B receptor 3 (Homo sapiens). The following applies: at 1 µM.
Assay [4] has as its target T3, Ephrin type-B receptor 4 (Homo sapiens) (UniProt P54760).
T3 sequence (whole entry): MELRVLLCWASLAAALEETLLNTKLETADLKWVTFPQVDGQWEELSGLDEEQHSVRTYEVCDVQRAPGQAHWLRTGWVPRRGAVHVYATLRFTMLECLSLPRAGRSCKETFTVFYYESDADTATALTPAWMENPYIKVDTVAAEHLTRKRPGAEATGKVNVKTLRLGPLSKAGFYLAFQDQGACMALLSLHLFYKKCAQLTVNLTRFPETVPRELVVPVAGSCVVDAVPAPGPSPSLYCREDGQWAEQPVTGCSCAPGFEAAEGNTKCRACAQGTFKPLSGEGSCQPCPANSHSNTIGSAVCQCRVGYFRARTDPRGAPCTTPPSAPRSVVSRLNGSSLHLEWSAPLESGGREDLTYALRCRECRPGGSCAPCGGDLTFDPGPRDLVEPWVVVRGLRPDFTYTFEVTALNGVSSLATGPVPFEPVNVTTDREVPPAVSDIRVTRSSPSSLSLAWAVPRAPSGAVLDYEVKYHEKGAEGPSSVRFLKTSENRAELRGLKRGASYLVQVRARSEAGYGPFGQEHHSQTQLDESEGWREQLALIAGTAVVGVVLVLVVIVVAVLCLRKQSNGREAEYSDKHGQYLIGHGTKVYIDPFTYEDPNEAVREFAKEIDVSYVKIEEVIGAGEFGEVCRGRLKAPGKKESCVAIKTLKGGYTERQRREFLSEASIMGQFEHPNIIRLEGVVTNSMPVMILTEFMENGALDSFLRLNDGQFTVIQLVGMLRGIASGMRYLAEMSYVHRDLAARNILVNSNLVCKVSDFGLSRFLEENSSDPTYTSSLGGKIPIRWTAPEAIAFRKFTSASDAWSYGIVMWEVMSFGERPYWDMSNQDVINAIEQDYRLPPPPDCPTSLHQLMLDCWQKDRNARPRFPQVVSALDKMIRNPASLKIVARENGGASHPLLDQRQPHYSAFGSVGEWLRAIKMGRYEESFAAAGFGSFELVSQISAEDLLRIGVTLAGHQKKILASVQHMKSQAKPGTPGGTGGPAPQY
The following applies: at 0.1 µM.

Assay [5] has as its target T3, Ephrin type-B receptor 4 (Homo sapiens). The following applies: at 1 µM.
Assay [6] concerns the target Receptor tyrosine-protein kinase erbB-2 (Homo sapiens) (UniProt P04626). Conditions: at 0.1 µM.
For assay [7] the target is unchanged. Conditions: at 1 µM.
Assay [8] has as its target Receptor tyrosine-protein kinase erbB-4 (Homo sapiens) (UniProt Q15303). The following applies: at 0.1 µM.
For assay [9] the target is unchanged. The following applies: at 1 µM.
Assay [10] has as its target Tyrosine-protein kinase Fer (Homo sapiens) (UniProt P16591). Conditions: at 0.1 µM.
The target is the same in assay [11]. The following applies: at 1 µM.
Assay [12] deals with Tyrosine-protein kinase Fes/Fps (Homo sapiens) (UniProt P07332). Conditions: at 0.1 µM.
Assay [13] has the same target. The following applies: at 1 µM.
Assay [14] concerns the target Fibroblast growth factor receptor 1 (Homo sapiens) (UniProt P11362). Conditions: at 0.1 µM.
Assay [15] concerns the target Fibroblast growth factor receptor 2 (Homo sapiens) (UniProt P21802). Conditions: at 0.1 µM.
For assay [16] the target is unchanged. Conditions: at 1 µM.
The target in assay [17] is Fibroblast growth factor receptor 3 (Homo sapiens) (UniProt P22607). The following applies: at 0.1 µM.
Sequence of Fibroblast growth factor receptor 3 (Homo sapiens) (P22607 23-806 limits assumed): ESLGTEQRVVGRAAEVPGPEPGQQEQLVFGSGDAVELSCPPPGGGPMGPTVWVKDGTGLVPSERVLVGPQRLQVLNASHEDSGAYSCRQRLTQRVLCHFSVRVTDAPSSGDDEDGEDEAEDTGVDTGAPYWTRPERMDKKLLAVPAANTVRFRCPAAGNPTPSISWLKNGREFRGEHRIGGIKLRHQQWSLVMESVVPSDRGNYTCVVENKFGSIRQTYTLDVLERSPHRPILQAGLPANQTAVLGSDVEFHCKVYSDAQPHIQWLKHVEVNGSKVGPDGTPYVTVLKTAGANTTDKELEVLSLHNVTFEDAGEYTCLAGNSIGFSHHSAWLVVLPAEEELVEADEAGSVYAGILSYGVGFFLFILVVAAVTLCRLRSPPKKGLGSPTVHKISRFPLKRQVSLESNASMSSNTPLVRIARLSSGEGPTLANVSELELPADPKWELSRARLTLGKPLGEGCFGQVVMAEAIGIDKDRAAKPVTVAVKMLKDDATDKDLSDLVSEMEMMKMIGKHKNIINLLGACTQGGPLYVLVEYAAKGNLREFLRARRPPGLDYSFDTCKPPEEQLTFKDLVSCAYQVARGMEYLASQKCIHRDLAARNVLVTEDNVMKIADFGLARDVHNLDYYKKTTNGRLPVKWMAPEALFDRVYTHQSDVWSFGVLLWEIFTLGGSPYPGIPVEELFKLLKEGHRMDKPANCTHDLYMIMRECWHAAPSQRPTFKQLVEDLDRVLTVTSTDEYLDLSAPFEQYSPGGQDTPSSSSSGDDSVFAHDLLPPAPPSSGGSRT
Assay [18] shares this target. The following applies: at 1 µM.
The target in assay [19] is Fibroblast growth factor receptor 4 (Homo sapiens) (UniProt P22455). Conditions: at 0.1 µM.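 Also: values are mean percent inhibition of FGFR4.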
Assay [20] has as its target Fibroblast growth factor receptor 1 (Homo sapiens) (UniProt P11362). The following applies: at 1 µM.

Sequence of Fibroblast growth factor receptor 2 (Homo sapiens) (P21802 22-821 limits assumed): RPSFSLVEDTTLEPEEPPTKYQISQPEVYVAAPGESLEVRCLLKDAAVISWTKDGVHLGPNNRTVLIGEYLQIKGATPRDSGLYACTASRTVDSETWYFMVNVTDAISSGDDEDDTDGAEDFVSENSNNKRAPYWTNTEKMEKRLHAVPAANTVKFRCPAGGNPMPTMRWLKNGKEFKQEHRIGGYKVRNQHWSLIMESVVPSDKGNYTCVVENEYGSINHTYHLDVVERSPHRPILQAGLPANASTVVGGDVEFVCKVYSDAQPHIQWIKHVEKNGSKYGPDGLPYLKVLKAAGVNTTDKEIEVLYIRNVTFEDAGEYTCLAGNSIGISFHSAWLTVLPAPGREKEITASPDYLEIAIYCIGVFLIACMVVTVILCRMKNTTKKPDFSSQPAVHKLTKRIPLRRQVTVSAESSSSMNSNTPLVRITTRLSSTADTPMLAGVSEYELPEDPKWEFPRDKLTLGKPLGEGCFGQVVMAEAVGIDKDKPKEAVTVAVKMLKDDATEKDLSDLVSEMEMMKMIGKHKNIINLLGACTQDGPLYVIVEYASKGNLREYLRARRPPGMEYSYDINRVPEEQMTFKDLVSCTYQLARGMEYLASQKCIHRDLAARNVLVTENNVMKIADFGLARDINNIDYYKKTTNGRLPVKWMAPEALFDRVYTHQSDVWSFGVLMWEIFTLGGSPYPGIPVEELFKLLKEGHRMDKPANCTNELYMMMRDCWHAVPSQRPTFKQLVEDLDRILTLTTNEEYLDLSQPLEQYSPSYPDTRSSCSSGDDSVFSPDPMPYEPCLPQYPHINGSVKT
Sequence of Fibroblast growth factor receptor 1 (Homo sapiens) (P11362 22-822 limits assumed): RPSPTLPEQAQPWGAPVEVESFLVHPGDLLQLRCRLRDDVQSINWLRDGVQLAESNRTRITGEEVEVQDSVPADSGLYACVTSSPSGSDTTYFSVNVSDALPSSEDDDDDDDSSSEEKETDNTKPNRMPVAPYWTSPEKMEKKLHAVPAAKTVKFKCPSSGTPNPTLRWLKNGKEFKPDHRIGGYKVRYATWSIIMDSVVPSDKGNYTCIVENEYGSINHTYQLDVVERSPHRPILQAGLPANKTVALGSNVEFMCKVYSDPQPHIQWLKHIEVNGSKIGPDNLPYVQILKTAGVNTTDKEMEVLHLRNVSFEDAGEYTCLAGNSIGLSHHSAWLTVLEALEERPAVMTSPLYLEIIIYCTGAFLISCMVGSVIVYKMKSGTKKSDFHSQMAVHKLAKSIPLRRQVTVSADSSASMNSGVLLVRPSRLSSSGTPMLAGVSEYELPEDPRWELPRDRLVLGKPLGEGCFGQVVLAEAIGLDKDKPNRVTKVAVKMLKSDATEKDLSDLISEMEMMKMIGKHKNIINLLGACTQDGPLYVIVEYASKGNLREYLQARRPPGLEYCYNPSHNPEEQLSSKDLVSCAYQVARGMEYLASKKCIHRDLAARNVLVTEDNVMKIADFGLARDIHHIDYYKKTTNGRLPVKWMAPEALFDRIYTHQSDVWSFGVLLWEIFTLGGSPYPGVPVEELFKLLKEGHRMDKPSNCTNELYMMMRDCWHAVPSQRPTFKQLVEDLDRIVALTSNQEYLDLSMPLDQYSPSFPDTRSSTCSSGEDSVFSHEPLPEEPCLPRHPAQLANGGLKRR
Sequence of Tyrosine-protein kinase Fer (Homo sapiens) (P16591 whole entry, looked up): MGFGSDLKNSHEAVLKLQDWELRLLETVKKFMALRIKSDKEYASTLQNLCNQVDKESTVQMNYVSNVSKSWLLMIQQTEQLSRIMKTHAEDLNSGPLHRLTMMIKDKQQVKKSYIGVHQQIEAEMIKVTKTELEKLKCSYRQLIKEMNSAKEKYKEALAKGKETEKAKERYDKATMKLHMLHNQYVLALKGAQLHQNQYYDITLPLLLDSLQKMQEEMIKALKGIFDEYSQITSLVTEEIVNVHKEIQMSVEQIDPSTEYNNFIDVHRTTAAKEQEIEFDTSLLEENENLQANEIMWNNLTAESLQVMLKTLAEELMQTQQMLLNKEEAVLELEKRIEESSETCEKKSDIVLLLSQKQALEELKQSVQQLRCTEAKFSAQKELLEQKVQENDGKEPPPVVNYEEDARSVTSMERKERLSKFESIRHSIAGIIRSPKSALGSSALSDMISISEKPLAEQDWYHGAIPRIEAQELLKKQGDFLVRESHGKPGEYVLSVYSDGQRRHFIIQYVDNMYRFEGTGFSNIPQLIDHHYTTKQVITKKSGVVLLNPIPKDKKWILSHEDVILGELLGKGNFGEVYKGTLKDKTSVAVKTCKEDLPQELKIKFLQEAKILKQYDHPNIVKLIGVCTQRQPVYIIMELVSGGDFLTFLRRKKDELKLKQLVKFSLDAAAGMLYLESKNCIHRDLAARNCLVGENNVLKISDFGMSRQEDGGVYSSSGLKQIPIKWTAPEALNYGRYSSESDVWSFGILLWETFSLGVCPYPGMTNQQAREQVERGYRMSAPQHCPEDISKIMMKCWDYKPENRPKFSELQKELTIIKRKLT
Sequence of Receptor tyrosine-protein kinase erbB-4 (Homo sapiens) (Q15303 whole entry): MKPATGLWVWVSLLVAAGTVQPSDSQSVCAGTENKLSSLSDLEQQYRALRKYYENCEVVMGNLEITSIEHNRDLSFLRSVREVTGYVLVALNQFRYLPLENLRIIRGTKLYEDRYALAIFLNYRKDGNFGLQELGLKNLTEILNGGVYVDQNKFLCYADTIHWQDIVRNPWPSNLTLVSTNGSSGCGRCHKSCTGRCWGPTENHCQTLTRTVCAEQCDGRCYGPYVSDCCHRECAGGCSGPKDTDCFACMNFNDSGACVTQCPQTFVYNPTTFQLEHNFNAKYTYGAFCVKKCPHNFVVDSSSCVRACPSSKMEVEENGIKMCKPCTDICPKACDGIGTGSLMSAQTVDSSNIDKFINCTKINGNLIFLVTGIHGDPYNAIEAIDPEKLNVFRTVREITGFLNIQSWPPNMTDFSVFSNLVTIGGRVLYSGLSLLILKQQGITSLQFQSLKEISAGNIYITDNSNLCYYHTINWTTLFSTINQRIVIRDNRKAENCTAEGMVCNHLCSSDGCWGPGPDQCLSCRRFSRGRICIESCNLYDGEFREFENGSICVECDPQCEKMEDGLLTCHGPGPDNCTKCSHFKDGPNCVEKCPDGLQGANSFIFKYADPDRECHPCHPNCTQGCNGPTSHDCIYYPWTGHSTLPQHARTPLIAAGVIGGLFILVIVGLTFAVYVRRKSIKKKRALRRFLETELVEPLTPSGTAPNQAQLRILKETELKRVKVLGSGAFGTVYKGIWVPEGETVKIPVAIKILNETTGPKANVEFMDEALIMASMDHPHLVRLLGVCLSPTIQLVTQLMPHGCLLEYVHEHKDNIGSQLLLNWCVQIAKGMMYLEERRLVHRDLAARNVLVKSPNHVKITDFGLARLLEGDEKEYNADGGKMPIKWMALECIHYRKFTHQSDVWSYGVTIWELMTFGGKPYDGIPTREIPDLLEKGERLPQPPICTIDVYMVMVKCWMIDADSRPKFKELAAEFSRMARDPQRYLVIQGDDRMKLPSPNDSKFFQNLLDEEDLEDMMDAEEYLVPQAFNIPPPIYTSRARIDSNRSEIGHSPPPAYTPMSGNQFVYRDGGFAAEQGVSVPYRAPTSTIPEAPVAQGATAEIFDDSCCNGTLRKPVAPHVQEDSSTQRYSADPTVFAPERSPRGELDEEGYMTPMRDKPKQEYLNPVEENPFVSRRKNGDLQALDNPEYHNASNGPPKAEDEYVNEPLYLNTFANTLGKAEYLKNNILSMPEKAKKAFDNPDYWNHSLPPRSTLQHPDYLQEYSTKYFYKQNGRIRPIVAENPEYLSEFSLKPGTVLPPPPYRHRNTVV

Turning to `Cc1nn(C)c2cc(N(C)c3ccnc(Nc4cccc(S(N)(=O)=O)c4)n3)ccc12`, the inhibition – broadly, the relative decrease from the control value, in per cent – turned out to be 37.8% in assay [1]; 5.14% in assay [2]; 4.43% in assay [3]; 7.86% in assay [4]; 39.6% in assay [5]; 3.03% in assay [6]. In addition, the inhibition in assay [7] was found to be 10.1%; in [8], 11%; in assay [9] it was 29.3%; in assay [10] it was 4.27%; in [11], 35.8%; in assay [12], 2.04%. In addition, the inhibition is 6.14% in assay [13]; -0.21% in [14]; 5.4% in [15]; 20.7% in assay [16]; 3.96% in assay [17]; 11.4% in assay [18]. In [19], the inhibition is -9.61%.

Turning to `CS(=O)(=O)CCNCc1nc(-c2ccc3ncnc(Nc4ccc(F)c(Cl)c4)c3c2)cs1`, the inhibition in [1] was found to be 22.5%; in [2], 6.15%; in assay [3] it was 9.44%; in assay [4] it was 1.4%; in assay [5], 8.6%; in [6], 7.41%. Further, the inhibition worked out at 34.5% in assay [7]; 46.6% in [8]; 83.1% in [9]; 1.44% in assay [10]; 4.88% in [11]; 0.25% in [12]. The inhibition in [13] was -0.06%; in assay [14] it was -5.98%; in assay [20], 1.65%; in assay [15] it was 1.9%; in assay [16], 5.07%; in [17], 2.17%. Further, the figures for the inhibition in [18] and in [19] were 4.26% and 2.32%, respectively.

`COc1cccc(-n2ncc3c(N/N=C/c4cccc(F)c4)ncnc32)c1`: the inhibition is 4.03% in assay [1]; 0.95% in assay [2]; -0.77% in assay [3]; -0.91% in [4]; 0.63% in [5]; 1.57% in assay [6]. Moreover, the inhibition in assay [7] was -0.99%; in [8], 1.08%; in assay [9], 2.68%; in assay [10] it was 2.76%; in assay [11], 3.05%; in assay [12] it was 1.31%. In addition, the inhibition in assay [13] was 0.83%; in assay [14] it was -2.97%; in [20], -3.18%; in [15], -3.24%; in [16], -0.48%; in assay [17], 0.54%. Moreover, the results for the inhibition in assay [18] and in assay [19] were -0.4% and -3.35%, respectively.

In the case of `O=C1NC(=O)C(c2ccccc2Cl)=C1Nc1cccc(O)c1`, the inhibition in assay [1] was 7.6%; in assay [2] it was 4.32%; in [3], 1.16%; in assay [4], 1.29%; in assay [5] it was 3.19%; in assay [6] it was 0.64%. Besides, the inhibition in assay [7] is -0.2%; in assay [8] it was 8.95%; in assay [9], 8.95%; in assay [10], 4.57%; in assay [11], 2.82%; in assay [12], 1.81%. Moreover, the inhibition in [13] was 2.5%; in [14] it was 4.34%; in [20] it was 7.05%; in assay [15] it was 3.39%; in assay [16], -3.75%; in assay [17], 2.9%. Moreover, the inhibition in assay [18] was 2.97%; in [19], 1.92%.

Regarding `CS(=O)(=O)Nc1ccc(N/C=C2\C(=O)Nc3ccccc32)cc1`, the inhibition is 0.55% in assay [1]; -5.53% in [2]; -3.88% in assay [3]; 0.19% in assay [4]; -0.64% in [5]; -3.57% in [6]. The inhibition in assay [7] is -1.76%; in assay [9], -9.44%; in [10], 1.8%; in [11], 5.06%; in assay [12], -2.08%; in assay [13] it was -1.95%. In addition, the inhibition in assay [14] is -1.9%; in [20] it was 5.82%; in assay [15] it was 1.04%; in [16] it was 27.1%; in [17], 1.57%; in assay [18], 25.5%. Further, the inhibition in [19] amounted to 2.33%.

With `COc1ccc(COc2ccc(Cc3cnc(N)nc3N)cc2OC)cc1`, the inhibition in assay [1] was 8.3%; in assay [2] it was -1.18%; in assay [3] it was -4.82%; in assay [4], 0.94%; in [5], 3.27%; in assay [6], -1.55%. Moreover, the inhibition in [7] is -2.79%; in assay [8], 3.15%; in assay [9] it was 3.43%; in [10], 2.14%; in assay [11], 2.33%; in assay [12] it was 1.72%. The inhibition in assay [13] stood at 2.24%; in assay [14], 1.78%; in assay [20] it was 2.1%; in assay [15] it was 1.46%; in assay [16], 6.83%; in assay [17] it was 2.29%. Moreover, the inhibition is 0.98% in assay [18] and 3.95% in assay [19].

Regarding `CN(C)c1cc2c(Nc3ccc4nc(Cc5ccccc5)[nH]c4c3)ncnc2cn1`, the inhibition in assay [1] was determined as 15.3%; in assay [2], 4.07%; in assay [3] it was 4.22%; in assay [4] it was 4.92%; in assay [5] it was 3.25%; in assay [6], 20%. The inhibition is 67.7% in [7]; 101% in [8]; 99.7% in [9]; 5.55% in [10]; 10.5% in [11]; 3.37% in [12]. Also, the inhibition came to 3.11% in [13]; 8.38% in assay [14]; 15.2% in assay [20]; 5.58% in assay [15]; 10.4% in assay [16]; 7.84% in assay [17]. Further, the inhibition came out at 11.4% in [18] and 2.81% in [19].

For the origin of these results see ChEMBL document CHEMBL1961873, “Compounds: GSK PKIS; Assays: Nanosyn kinase panel” (2012).
